In PubChem BioAssay (NCATS):
Records with an inconclusive call do not appear. Activity calls are given as the source filed them. Calls come from the whole dose curve; as a rule, active = well fitted inhibition curve with a large enough effect; inconclusive = small, poorly fitted or top-dose-only effect; inactive = flat fitted curve, though single readings scatter.

What was measured:
Assay in all cases: qHTS profiling for inhibitors of Plasmodium falciparum proliferation (AID 504749); note: nearly all actives have a fitted effect of over 60% in size
Settings in all cases: P. falciparum in erythrocytes, SYBR Green DNA, 72 h; series mostly up to 28.7 µM
ATS95 = tested on: ATS95
Procedure, shortened: (§1)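 Infected RBCs, 0.3% parasitemia/2.5% Hct final; cpd 72 h, 37 C, 5% CO2; lysis buffer with saponin/triton/SYBR Green I, o/n RT dark; FI 485/535; norm. to artemisinin (0.29 uM) and DMSO.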

C2A = tested on: C2A
Procedure, shortened: as §1

CP185 = tested on: CP185
Procedure, shortened: as §1

CP191 = tested on: CP191
Procedure, shortened: as §1

CP192 = tested on: CP192
Procedure, shortened: as §1

CP194 = tested on: CP194
Procedure, shortened: as §1

CP201 = tested on: CP201
Procedure, shortened: as §1

CP203 = tested on: CP203
Procedure, shortened: as §1

CP211 = tested on: CP211
Procedure, shortened: as §1

CP215 = tested on: CP215
Procedure, shortened: as §1

CP217 = tested on: CP217
Procedure, shortened: as §1

CP237 = tested on: CP237
Procedure, shortened: as §1

CP238 = tested on: CP238
Procedure, shortened: as §1

CP247 = tested on: CP247
Procedure, shortened: as §1

CP250 = tested on: CP250
Procedure, shortened: as §1

CP252 = tested on: CP252
Procedure, shortened: as §1

CP256 = tested on: CP256
Procedure, shortened: as §1

CP260 = tested on: CP260
Procedure, shortened: as §1

CP262 = tested on: CP262
Procedure, shortened: as §1

CP265 = tested on: CP265
Procedure, shortened: as §1

Measured: Potency

CC(C)CCCC(C)NC(C)C (stereo not given)
inactive: all assays above

C=Cc1ccc(S(=O)(=O)O)cc1
inactive: all assays above

O=C(O)c1cc(N=Nc2ccc(O)c(C(=O)O)c2)ccc1O
inactive: all assays above

CC(C)[C@@H](N)C(=O)O
inactive: all assays above

CN1C(=O)OC(C)(C)C1=O
inactive: all assays above

FCOC(C(F)(F)F)C(F)(F)F
inactive: all assays above

OC[C@H]1O[C@@H]2O[C@H]3[C@H](O)[C@@H](O)[C@@H](O[C@H]4[C@H](O)[C@@H](O)[C@@H](O[C@H]5[C@H](O)[C@@H](O)[C@@H](O[C@H]6[C@H](O)[C@@H](O)[C@@H](O[C@H]7[C@H](O)[C@@H](O)[C@@H](O[C@H]1[C@H](O)[C@H]2O)O[C@@H]7CO)O[C@@H]6CO)O[C@@H]5CO)O[C@@H]4CO)O[C@@H]3CO
inactive: all assays above

CC1(C)S[C@@H]2[C@H](NC(=O)C3(N)CCCCC3)C(=O)N2[C@H]1C(=O)O
inactive: all assays above

CC(C)[C@H](N)C(=O)OCC(CO)OCn1cnc2c(=O)[nH]c(N)nc21 (stereo not given in full)
inactive: all assays above

c1ccc2ccccc2c1
inactive: all assays above

CC1=C(/C=C/C(C)=C/C=C/C(C)=C/C(=O)Oc2c(C)c(C)c3c(c2C)CC[C@@](C)(CCC[C@H](C)CCC[C@H](C)CCCC(C)C)O3)C(C)(C)CCC1
inactive: all assays above

CCCCCCOC(=O)c1cccnc1
inactive: all assays above
